Screens from PubChem BioAssay.
TWEAK-Fn14 inh: blocks TWEAK-Fn14 interaction in a reporter cell assay; TWEAK-stimulated Fn14 reporter cells, luciferase luminescence, 8 h; AID 1159606; 360,000 tested, 2% active; inhibition, % at 10 µM; in the data active = inhibition above about 50%
TROY signal inh: blocks TROY-dependent signaling in reporter cells. Q293 LMP1-TROYcd NF-kB luciferase reporter, 4 h. inhibition, % at 10 µM. 360,000 tested, 0.98% active. AID 1347056;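 active = compounds whose plate-normalised and pattern-corrected inhibition of the luciferase reporter signal at the single screening dose is 50% or more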
MITF act: increases MITF-driven TRPM1 promoter luciferase signal; 300,000 tested, 0.75% active; activation, % at 12.5 µM; SK-MEL-5 TRPM1-promoter luciferase, 24 h; % of positive control, neutral wells = 0;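 active = mean activation of at least 80% with every replicate also reaching 80%; inconclusive = mean reaches 80% but some replicate falls short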;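 note: 0% = neutral control wells and 100% = parthenolide positive control wells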
LGR2 antag: Drosophila LGR2 receptor signaling inhibition | HEK293 LGR2, CRE-luciferase, bursicon-stimulated, 4 h | inhibition, % at 9.99 µM | 380,000 tested, 0.35% active;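 active = drop in luminescence signal, shown as inhibition above about 50% in the replicate tests, limit read from the data, passing the limit was not always enough; inconclusive = probably only some replicates passing the limit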;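 note: agonist challenge used bursicon conditioned medium at about half maximal strength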
LMP1 NFkB inh: reduces LMP1-driven NF-kappaB luciferase signal. LMP1-induced NF-kappaB luciferase reporter cells, luminescence. inhibition, % at 12.5 µM. 350,000 tested, 0.69% active; in the data active = inhibition above about 41%; inconclusive = no clear call, values can overlap the other calls;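 note: 0% = neutral control wells and 100% = reference inhibitor control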
TRPM1 prom inh: inhibitors of MITF-driven TRPM1 promoter in melanoma cells | SK-MEL-5 TRPM1 promoter luciferase, 24 h | inhibition, % at 12.5 µM | 330,000 tested, 0.83% active;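 active = mean inhibition across replicates of 60% or more, whatever share of single replicates reaches that level; inconclusive = some that reach 60%, reason not given; inactive = mean inhibition across replicates below 60%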
* = called active by the depositor; ? = inconclusive; . = not tested or not shown. Most compounds without a hit are left out; they make up all but 3% or so of the library.

SMILES	TWEAK-Fn14 inh	TROY signal inh	MITF act	LGR2 antag	LMP1 NFkB inh	TRPM1 prom inh
COc1ccccc1-c1cc(C(=O)Nc2cccnc2Cl)no1	-22	-18	11	10	-11	-8
COc1ccc(S(=O)(=O)NC(C)C(=O)Nc2ccc3c(c2)OCO3)cc1OC (stereo not given)	-2	-6	.	12	-2	-4
CC(C)C(=O)Nc1ccc2nn(-c3ccc(F)cc3)nc2c1	36	34	.	.	-11	-59
COc1ccc(Nc2nc(NC(C)C)nc3ccsc23)cc1OC	29	-1	.	-18	.	.
CC(=O)c1sc(NC(=O)C=C(C)C)nc1C	-12	-39	35	.	-14	-33
CCOc1ccc(Br)cc1CNc1ccc2c(c1)OCCO2	83*	87*	-9	43	27	10
C/C=C/c1ccc([C@H]2[C@@H](CO)N(C(C)=O)[C@@H]2CNC(=O)NCCC)cc1	.	.	.	-29	.	.
O=C1/C(=C/c2cccnc2)CCC/C1=C\c1cccnc1	.	.	.	90*	.	.
CC(NC(=O)CCOc1ccccc1)c1ccccc1 (stereo not given)	-9	-17	4	.	74*	-4
Cc1ccc2nc(-c3ccc(NC(=O)CN(c4ccccc4C)S(C)(=O)=O)cc3)sc2c1	53*	-10	51	.	-75	-46
NC(=N\N=Cc1ccco1)/C(N)=N/N=Cc1ccco1	72*	-12	26	0	-22	-28
CC(C(=O)Nc1ccccc1Br)c1ccc([N+](=O)[O-])cc1 (stereo not given)	-7	-10	2	8	10	0
O=C(O)c1cc(N/N=C/c2cccc3ccccc23)ccc1Cl	101*	-19	100*	-143	-45	-88
N=C1S/C(=C\c2ccccc2F)C(=O)N1c1ccc(F)cc1	-17	15	11	-9	7	-13
O=C(Nc1ccc2c(c1)OCCO2)C(c1cc2ccccc2o1)N1CCN(C/C=C/c2ccccc2)CC1 (stereo not given)	86*	83*	.	7	.	.
CCOCC(=O)Nc1c(C(=O)Nc2ccc3c(c2)OCCO3)oc2ccccc12	12	-38	95*	-25	-42	-89
O=C(C1CC(=O)N(c2ccc3c(c2)OCCO3)C1)N1CCN(c2ccccc2O)CC1 (stereo not given)	11	0	-5	14	14	6
COc1cc(OC)c(OC)cc1/C=N/n1c(C)nc2ccccc2c1=O	97*	13	12	7	1	-11
C[C@H](CO)N1C[C@H](C)[C@H](CN(C)C(=O)C2CCCCC2)OCCCC[C@H](C)Oc2ccc(NC(=O)C3CCCCC3)cc2C1=O	.	.	.	-2	.	.
COc1cc(C)ccc1OCCOc1ccccc1Cl	-38	-13	90*	.	-17	-85
O=C(CSc1nnc(-c2c[nH]c3ccccc23)o1)N1CCCCC1	-14	-49	31	-21	-11	-28
CCCOc1ccc(NC(=O)c2c(-c3ccccc3)noc2C)cc1	-8	1	2	-8	10	-4
C[C@H](C(=O)N(C)C[C@@H]1OCc2ccccc2-c2ccccc2C(=O)N([C@@H](C)CO)C[C@H]1C)c1ccccc1	.	.	.	-4	.	.
COc1cc(-c2nc(-c3ccccc3)c(-c3cccs3)[nH]2)cc(OC)c1OC	66*	8	8	.	6	-7
O=C(Nc1ccc(F)cc1)Nc1ccc(N2CCCC2)c(S(=O)(=O)Nc2ccccc2Cl)c1	75*	24	-73	.	14	75*
SMILES	TWEAK-Fn14 inh	TROY signal inh	MITF act	LGR2 antag	LMP1 NFkB inh	TRPM1 prom inh
O=c1c2ccccc2oc2ccc(-c3ccc4[nH]ccc4c3)cc12	14	-67	113*	-61	-49	-111
O=C1CCC2S/C(=C/Nc3ccc(C(F)(F)F)cc3)C(=O)N12 (stereo not given)	86*	-37	-85	-33	51*	86*
C[C@@H]1CN([C@@H](C)CO)C(=O)c2cc(NC(=O)Nc3ccccc3)ccc2O[C@@H]1CN(C)Cc1ccc(Cl)c(Cl)c1	.	.	.	13	.	.
CCOC(=O)c1c(C)[nH]c(C(=O)OCC(=O)Nc2sccc2C(N)=O)c1C	84*	64*	-39	71*	16	38
COc1cccc(-n2nnnc2S(C)(=O)=O)c1	16	29	.	.	90*	78*
CN(CC(O)COCc1ccccc1F)C1CCCCC1 (stereo not given)	64*	5	0	-4	6	3
O=C(c1ccc2c(c1)OCO2)N1CC(=O)N2[C@@H](CO)[C@H](c3ccc(C#Cc4ccccc4)cc3)[C@@H]2C1	.	.	.	21	.	.
Cc1cccc(-c2nnc(SCC#N)n2-c2cccc(Cl)c2)c1	5	4	.	.	-3	1
O=C(/C=C/Sc1ccc(C(F)(F)F)cn1)c1ccccc1	60*	22	-43	-61	-7	41
CN(C)S(=O)(=O)c1cccc(NC(=O)CSc2ncnc3ccccc23)c1	64*	38	-12	40	5	8
CCOC(=O)c1cc(OC(=O)Cc2ccc(OC)c(S(=O)(=O)N3CCOCC3)c2)cc(C(=O)OCC)c1	28	52*	.	-3	-10	.
Cc1ccc(-n2nc3ccc(NC(=O)C(C)C)cc3n2)cc1	10	39	111*	-104	-63	.
Cc1ccc(-c2nc(-c3ccccn3)no2)cc1	106*	86*	-89	.	88*	90*
Cc1cccnc1NC(=O)c1ccc(S(=O)(=O)N2CCCCCC2)cc1	17	-12	6	10	-20	-2
CC(=O)c1ccc(OCc2cc(C(=O)N(C)CCOc3ccc(C)cc3)no2)cc1	-2	-18	116*	-53	-24	-103
COC(=O)c1ccc(CN2C(=O)NC3(CCCCC3C)C2=O)o1 (stereo not given)	53*	.	2	.	2	-2
Cc1ccccc1NC(=O)c1cc(C(=O)c2cc(Cl)ccc2O)cn(-c2ccccc2C)c1=O	87*	38	-49	-23	-1	53
O=C(C[C@@H]1C[C@@H]2c3cc(NC(=O)NC4CCCC4)ccc3O[C@@H]2[C@H](CO)O1)NCc1ccccc1F	.	.	.	-5	.	.
